Records with an inconclusive call do not appear. Entries that show only a call come without a potency. The source made the active and inactive calls. Calls follow the shape of the dose curve; as a rule, active = well fitted inhibition curve with a large enough effect; inconclusive = small, poorly fitted or top-dose-only effect; inactive = flat fitted curve, though single readings scatter.
System: CRL-7250
Assay: qHTS assay to identify novel small-molecules to repurpose for Merkel cell carcinoma treatment (AID 1296009); also: nearly all actives have a fitted effect of over 60% in size
Details: MCC and control cell lines, CellTiter-Glo viability, 72 h; series mostly up to 92 µM
In short: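 Cell viability measured by CellTiter-Glo following 72 hr compound treatment at 37 degree celsius, with NPC and MIPE libraries tested in 8- and 11-point concentration series.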

Row | SMILES | Potency
1 | OCC1OC(Oc2cc(O)cc(/C=C/c3ccc(OC4OC(CO)C(O)C(O)C4O)cc3O)c2)C(O)C(O)C1O (stereo not given) | inactive
2 | CO[C@H]1O[C@@H]2O[C@@]3(C)CCC4[C@H](C)CCC([C@H]1C)[C@]42OO3 (stereo not given in full) | inactive
3 | CC(C)C1C(OC(=O)/C=C/c2ccccc2)CC2(C)OC2CCC2(C)OC2C1O (stereo not given) | inactive
4 | CCC(CC)C(=O)Nc1sc2c(c1C#N)CCC(C(C)(C)CC)C2 (stereo not given) | inactive
5 | CO[C@@H]1CC[C@H](OC[C@]2(COC(=O)c3ccc(C)[nH]3)[C@H](OC(C)=O)CC[C@@]3(C)[C@@H]4CC=C(C)[C@@H](C5=C(O)C(=O)OC5O)[C@]4(C)CC[C@@H]32)O[C@H]1C (stereo not given in full) | inactive
6 | O=C(O)Cc1cc(I)c(Oc2ccc(O)c(I)c2)c(I)c1 | inactive
7 | O=C(O)c1ccccc1NC(=O)N1CCC(c2ccccc2C(F)(F)F)CC1 | inactive
8 | COc1c(O)cc2c(c1O)C(=O)O[C@H](C)[C@H]2O | inactive
9 | CC(C)(C)OC(=O)c1ncn2c1C(C)(C)Nc1ccccc1-2 | inactive
10 | Cc1cc(CO)c(O)c(C(=O)CC2CC(=O)NC(=O)C2)c1 | inactive
11 | CC(C)CC(=O)NCCn1cc(C(=O)O)c(=O)cc1C(O)c1ccccc1 (stereo not given) | inactive
12 | C=C(C(=O)O)C1CC(O)C2(C)CCCC(C)(O)C2C1 (stereo not given) | inactive
13 | C=CCCN1CCC2(CC1)CN(C(=O)c1c(F)cccc1F)c1ccc(Cl)cc12 | inactive
14 | COc1cc(C2Oc3c(OC)cc(CCCO)cc3C2CO)ccc1O (stereo not given) | inactive
15 | C[C@@H]1O[C@@H](O[C@H]2[C@@H]3C=CO[C@@H](O[C@@H]4O[C@H](CO)[C@@H](O)[C@H](O)[C@H]4O)[C@@H]3[C@@]3(CO)O[C@@H]23)[C@H](OC(=O)/C=C/c2ccc(O)c(O)c2)[C@H](O)[C@H]1O | inactive

From PubChem BioAssay (NCATS)
